In PubChem BioAssay (NCI):
Compounds without any hit were thinned out: in the full panel of roughly 83,000, 20% have a hit.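 Results are percent growth after 48 hours of single-concentration exposure. 100 means growth as in untreated cells, lower positive values show inhibition; negative values down to -100 show cell death.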 Calls of active or inactive are those of the source. How the source made its calls: active means growth percent below 10; inactive means the rest.

The compounds below were run on SF-539 CNS (assay: NCI-60 one-dose screen, 48 h (100 = growth as untreated, 0 = no growth, -100 = all killed)). Settings: 10 µM unless noted.

Structure (SMILES) | growth
FC(F)(F)c1cc(-c2nnc3n2N=C(Cl)CS3)cc(C(F)(F)F)c1 | 109% (inactive)
COc1ccc(/C=C/c2nc3ccccc3c(=O)n2-c2ccc(C#Cc3ccc(C(C)(C)C)cc3)cc2C)c(OC)c1 | 97.1% (inactive)
Cc1cc(O)c2cc3c(O)c(O)ccc3cc2c1 | 100% (inactive)
COc1ccc(-c2nc3ccccc3n3cccc23)cc1 | 101% (inactive)
CCOC(=O)c1cc(C(=O)OCC)c(C)nc1C | 103% (inactive)
CN1C(=O)N(C)C2C1NN=c1s/c(=C\c3ccc(Br)cc3)c(=O)n12 (stereo unspecified) | 7.53% (active)
O=C1OCC2=C1C(c1ccccc1)c1cc3c(cc1N2CCO)OCO3 (stereo unspecified) | -0.802% (active)
CCC1N=C(N)N=C(N)N1c1ccc(Cl)cc1 (stereo unspecified) | 109% (inactive)
COc1cc(OC)cc(-c2ccc(-c3ccc(C(=N)N)s3)s2)c1 | -92.2% (active)
Cc1cccc(N=NC(=S)NNc2cccc(C)c2)c1 | 108% (inactive)
CCn1c(Cc2ccccc2Nc2c(Cl)cccc2Cl)nnc1SCC(=O)Nc1cccc(OC)c1 | 105% (inactive)
NC(=S)N1N=C(c2ccc(Cl)cc2)CC1c1cc2ccccc2[nH]c1=O (stereo unspecified) | 106% (inactive)
CC(C)c1nc2ccccc2n1CC(=O)N/N=C/c1cccc(O)c1 | 97.6% (inactive)
COc1ccc(Oc2nc(Nc3ccc(N4CCOCC4)cc3)ncc2NC(=O)Nc2cccc(OC)c2)cc1 | 28.3% (inactive)
Clc1cccc(CNc2c3ccccc3nc3ccccc23)c1 | 9.28% (active)
O=C1OCC2=C1C(c1ccccc1)c1cc3c(cc1N2CCO)CCC3 (stereo unspecified) | -50.5% (active)
